Experimental data as given in PubChem BioAssay.

What follows are molecules tested against Pro-neuregulin-1, membrane-bound isoform (Homo sapiens) (UniProt Q02297) (assay: small molecules binding neuregulin-1 protein – biochemical, small-molecule microarray, fluorescence 635/667, psychiatric disease protein project, primary screen (AID 1075;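 also: score combines 667 nm spot fluorescence with signal to noise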)). Details: NRG1 binding, 635 nm fluorescence, higher = more signal.
Chain of Pro-neuregulin-1, membrane-bound isoform (Homo sapiens) (Q02297 whole entry, looked up, canonical isoform): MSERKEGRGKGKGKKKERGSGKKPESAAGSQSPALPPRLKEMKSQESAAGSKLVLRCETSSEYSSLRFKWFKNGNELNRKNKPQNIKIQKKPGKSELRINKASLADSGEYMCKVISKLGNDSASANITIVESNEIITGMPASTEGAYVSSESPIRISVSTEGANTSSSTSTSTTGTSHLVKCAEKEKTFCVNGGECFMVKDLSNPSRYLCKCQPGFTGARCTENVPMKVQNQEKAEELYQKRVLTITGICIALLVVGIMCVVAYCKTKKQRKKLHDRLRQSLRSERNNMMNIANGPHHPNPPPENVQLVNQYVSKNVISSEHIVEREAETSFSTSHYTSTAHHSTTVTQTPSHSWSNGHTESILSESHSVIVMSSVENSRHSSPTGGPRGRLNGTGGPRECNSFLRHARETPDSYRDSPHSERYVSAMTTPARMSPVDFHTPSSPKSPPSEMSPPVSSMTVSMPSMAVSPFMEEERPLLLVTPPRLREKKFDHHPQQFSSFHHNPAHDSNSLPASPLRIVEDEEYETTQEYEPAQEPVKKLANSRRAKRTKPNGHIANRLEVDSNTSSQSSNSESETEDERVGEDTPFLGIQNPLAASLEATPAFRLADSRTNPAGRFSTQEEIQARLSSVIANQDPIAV
With `[N-]=[N+]=Nc1ccccc1[C@H]1OC(c2ccc(OCCCO)cc2)=N[C@@]1(Cc1ccccc1)C(=O)N1CCCCC1` the composite z-score was 1.01. `CCCNC(=O)[C@@]1(c2ccc([N+](=O)[O-])cc2)CC(=O)N(C2CCCCC2)[C@@H]1c1ccc(CO)cc1` was tested, and the composite z-score was 0.675. Molecule `CN1C(=O)C2C=CC(C(O)c3ccccn3)N(N(c3ccccc3)c3ccccc3)C2C1=O` (stereo unspecified) has a composite z-score of 0.899. `COCCOC(=O)N1C(=O)[C@@]2(c3cc(C#CC4=CCCCC4)ccc31)[C@H](c1ccc(O)cc1)N1[C@H](c3ccccc3)[C@H](c3ccccc3)OC(=O)[C@H]1[C@@H]2C(=O)N1CCN(c2ncccn2)CC1` was tested, and the composite z-score was 0.576. `C[N+](C)(C)CCCCCCNC(=O)[C@H]1C[C@H]2C(=O)N[C@@H](Cc3ccccc3)C(=O)N2[C@H]1c1ccc(O)cc1` was tested, and the composite z-score was 0.736. Work on `O=C1NC(=O)C2C1C=CC(C(O)c1cccc3ccccc13)N2Nc1ccc(Cl)cc1Cl` (stereo unspecified) yielded a composite z-score of 1.53. With `COC(=O)[C@@]1(Cc2ccc(F)cc2)[C@H]2c3cc(C(=O)N4CCCC4)n(CCc4ccc(O)c(O)c4)c3C[C@H]2CN1C(=O)c1ccccc1` the composite z-score was 2.3. `O=C(CS)NCCCCCCNC(=O)[C@H]1C[C@H]2C(=O)N[C@@H](Cc3ccccc3)C(=O)N2[C@H]1c1ccc(O)cc1` showed a composite z-score of 1.34. In the case of `C#CCN([C@@H](Cc1ccc(O)cc1)C(=O)OC)[C@@H](/C=C/C1CC1)[C@H](O)Cc1ccccc1`, the composite z-score is reported as -0.737. `CCOC(=O)c1ccc(NC(=O)O[C@H]2[C@H](OC(=O)Nc3ccc4c(c3)OCO4)[C@@H](OC(=O)Nc3ccc4c(c3)OCO4)[C@@H](OC)O[C@@H]2CO)cc1` showed a composite z-score of 1.74. Work on `O=c1n(-c2ccccc2)c(=O)n2n1CC(COc1ccccc1)=C([C@H](O)CCc1ccccc1)[C@@H]2CO` yielded a composite z-score of -0.153. With `COc1ccc([Si](C)(C)[C@@H]2[C@@H](CC(=O)N3Cc4ccccc4C[C@H]3CO)O[C@]3(C(=O)N(Cc4cccc(N5C(=O)c6cccc7cccc5c67)c4)c4ccccc43)[C@H]2C)cc1` the composite z-score was 0.828. Molecule `CN(C)C(=O)[C@]1(CCS(=O)(=O)c2ccccc2)N=C(c2ccc(OCCCO)cc2)O[C@@H]1c1ccccc1N=[N+]=[N-]` has a composite z-score of 1.27. Work on `COC(=O)[C@@]1(Cc2ccc(OC)cc2)[C@H]2c3cc(C(=O)N4CCCC4)n(Cc4c(-c5ccccc5)noc4C)c3C[C@H]2CN1C(=O)c1ccccc1` yielded a composite z-score of 1.31. For `O=C1O[C@H](c2ccccc2)[C@H](c2ccccc2)N2[C@H]1[C@@H](C(=O)O)[C@]1(C(=O)Nc3ccc(C#CC4=CCCCC4)cc31)[C@H]2c1ccc(O)cc1`, the composite z-score was 0.92. Work on `COc1cc2c(cc1OC)CN(C(=O)[C@@H]1[C@H]3C(=O)O[C@H](c4ccccc4)[C@H](c4ccccc4)N3[C@H](c3ccc(OCCO)cc3)[C@@]13C(=O)Nc1ccccc13)CC2` yielded a composite z-score of 1.42. `COC(=O)[C@@]1(Cc2ccccc2)[C@H]2c3cc(C(=O)N(C)C)n(CCN4CNCC4=O)c3C[C@H]2CN1C(=O)c1ccccc1` was tested, and the composite z-score was 1.71. `CN(C)c1ccc(C(O)C2C=CC3C(=O)N(c4ccccc4)C(=O)C3N2Nc2ccc([N+](=O)[O-])cc2)cc1` (stereo unspecified) showed a composite z-score of 1.42. In the case of `C=C(C)c1cc2c(c(CCCCCC)n1)[Si](C(C)C)(C(C)C)OC2`, the composite z-score is reported as -0.792. In the case of `O=C1O[C@@H](c2ccccc2)[C@@H](c2ccccc2)N2[C@@H](c3ccc(O)cc3)[C@]3(C(=O)Nc4ccc(C#CC5(O)CCCCCC5)cc43)[C@@H](C(=O)NC[C@H](O)c3ccccc3)[C@H]12`, the composite z-score is reported as 1.02. In the case of `COCCCNC(=O)[C@@]1(Cc2ccccc2N=[N+]=[N-])N=C(c2ccc(OCCCO)cc2)O[C@H]1c1ccccc1`, the composite z-score is reported as 1.38. `O=C1O[C@H](c2ccccc2)[C@H](c2ccccc2)N2[C@H]1[C@@H](C(=O)Nc1nc3ccccc3s1)[C@]1(C(=O)Nc3ccc(C#CCCO)cc31)[C@H]2c1ccc(O)cc1` was tested, and the composite z-score was 1.2. `COC(=O)[C@@]1(Cc2ccccc2)[C@H]2c3cc(C(=O)N(C)C)n(CCc4ccc(O)c(OC)c4)c3C[C@H]2CN1C(=O)c1ccccc1` gave a composite z-score of 0.258. `O=C1OCC=C[C@H]2OC34C=CCN(c5ccc(Cl)cc5)C(=O)[C@H]3N(CCO)C(=O)[C@@H]4[C@@H]12` (stereo partly specified) showed a composite z-score of -0.0774. `CC(C)Cc1ccc(CN2CC[C@@H](NC(=O)Nc3ccccc3)C2)cc1` was tested, and the composite z-score was -0.54. With `C=CCC(OC(C)=O)[C@@H]1[C@@H](N(Cc2cc3ccccc3o2)C(=O)c2ccc(-c3ccccc3)cc2)c2cc(OCCCO)ccc2N1C(=O)c1ccc2ccccc2c1` (stereo partly specified) the composite z-score was 0.0445.
